Test systems include SK-MEL-2 melanoma; EKVX NSCLC; SN12C renal; UO-31 renal; TK-10 renal; ACHN renal; CAKI-1 renal; A498 renal; CCRF-CEM leukemia; MOLT-4 leukemia; SR leukemia; OVCAR-8 ovarian; OVCAR-5 ovarian; OVCAR-4 ovarian; SK-OV-3 ovarian; IGROV1 ovarian; OVCAR-3 ovarian; HS 578T breast; NCI/ADR-RES ovarian.
Holding throughout (assay): NCI-60 one-dose screen, 48 h (100 = growth as untreated, 0 = no growth, -100 = all killed)
What all share (conditions): 10 µM unless noted

About 83,000 compounds went through this panel and 20% of them were active in at least one assay; those are over-represented in the sample as a whole.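 Treatment: one concentration, 48 hours, 96-well format. Scoring: percent growth, with anything below 10 considered active.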 Values without a mark were called inactive. The source made the active and inactive calls.

`NCCNc1nc2ccccc2c2c(=O)c3cc(F)ccc3sc12`: the growth with SK-MEL-2 melanoma was 112%; with EKVX NSCLC, 78.2%; in the assay on SN12C renal, 71.1%; in the assay on UO-31 renal, 47.3%; in the assay on TK-10 renal it was 101%; in the assay with ACHN renal, 54.5%. Besides, the growth was 45.1% in the assay with CAKI-1 renal; 49.4% in the assay on A498 renal; 45.7% in the assay with CCRF-CEM leukemia; 46.6% in the assay on MOLT-4 leukemia; -20.5% (active) in the assay with SR leukemia; 79.2% with OVCAR-8 ovarian. For the same compound, the growth with OVCAR-5 ovarian was 91.4%; in the assay with OVCAR-4 ovarian, 60.3%; in the assay on SK-OV-3 ovarian, 83.3%; in the assay on IGROV1 ovarian it was 70.9%; in the assay on OVCAR-3 ovarian it was 66.8%; in the assay with HS 578T breast, 74.8%. Also, the growth in the assay on NCI/ADR-RES ovarian was 78.8%.
As to `CCc1cccc2c1S/C(=C/c1ccc(OC)cc1)C2=O`, the growth with SK-MEL-2 melanoma was 51%; with EKVX NSCLC, 93.9%; with SN12C renal, 49.4%; in the assay with UO-31 renal, 52.9%; with TK-10 renal, 127%; with ACHN renal, 54.1%. Also, the growth in the assay with CAKI-1 renal was 6.96% (active); in the assay with A498 renal, 104%; in the assay with CCRF-CEM leukemia, 35.7%; in the assay with MOLT-4 leukemia it was 34.5%; in the assay on SR leukemia, 15.1%; in the assay on OVCAR-8 ovarian, 55.9%. Besides, the growth with OVCAR-5 ovarian was 76%; with OVCAR-4 ovarian, 59.4%; in the assay on SK-OV-3 ovarian, 79.3%; in the assay on IGROV1 ovarian, 30.4%; with OVCAR-3 ovarian it was 23.8%; in the assay with HS 578T breast, 41.5%. Besides, the growth in the assay on NCI/ADR-RES ovarian was 30.2%.
On to `O=[N+]([O-])c1ccc(Oc2nc(Nc3ccc(O[C@H]4CO[C@H]5[C@@H]4OC[C@@H]5O)c(Cl)c3)ncc2F)c(Cl)c1`, for which the growth in the assay with SK-MEL-2 melanoma was 21.7%; in the assay on EKVX NSCLC it was 43.8%; in the assay with SN12C renal, 15.9%; with UO-31 renal it was -9.77% (active); in the assay with TK-10 renal, 44.5%; in the assay on ACHN renal, 19.3%. Moreover, the growth in the assay with CAKI-1 renal was 7.81% (active); in the assay on A498 renal, -2.07% (active); in the assay with CCRF-CEM leukemia it was 25.1%; with MOLT-4 leukemia, -3.69% (active); with SR leukemia it was 10.5%; in the assay on OVCAR-8 ovarian, 32.5%. In addition, the growth in the assay on OVCAR-5 ovarian is 43.2%; with OVCAR-4 ovarian, 34.4%; in the assay with SK-OV-3 ovarian, 9.64% (active); with IGROV1 ovarian, -13% (active); in the assay with OVCAR-3 ovarian, 31.1%; in the assay with HS 578T breast it was -2.68% (active). The growth with NCI/ADR-RES ovarian was 81.3%.
Consider `CS(=O)(=O)N(c1cc(-c2ccc3ncnc(Nc4ccc(F)c(Cl)c4)c3c2)cnc1Cl)S(C)(=O)=O`, for which the growth is 27.3% in the assay with SK-MEL-2 melanoma; 26.3% in the assay with EKVX NSCLC; 31.6% in the assay on SN12C renal; 17.1% in the assay with UO-31 renal; 19% in the assay with TK-10 renal; 35.5% in the assay with ACHN renal. The growth in the assay with CAKI-1 renal was 31.9%; in the assay with A498 renal, -30.8% (active); in the assay on CCRF-CEM leukemia it was 18.4%; in the assay on MOLT-4 leukemia, 6.91% (active); with SR leukemia it was 47.5%; in the assay on OVCAR-8 ovarian, 66.1%. Besides, the growth in the assay with OVCAR-5 ovarian was 30.6%; with OVCAR-4 ovarian, 65.7%; with SK-OV-3 ovarian, 14.6%; in the assay on IGROV1 ovarian, -22.3% (active); in the assay with OVCAR-3 ovarian, 36.1%; in the assay on HS 578T breast it was -1.88% (active). Further, the growth in the assay on NCI/ADR-RES ovarian was 69%.
As for `COc1ccc2nc(NC(=O)c3cccnc3Nc3ccc(S(N)(=O)=O)cc3)sc2c1`, the growth in the assay on SK-MEL-2 melanoma was 103%; with EKVX NSCLC, 92%; in the assay with SN12C renal, 110%; with UO-31 renal, 126%; with TK-10 renal, 99%; in the assay on ACHN renal, 90%. Besides, the growth with CAKI-1 renal is 76.1%; in the assay on A498 renal, 93.5%; in the assay on CCRF-CEM leukemia, 59.3%; in the assay with MOLT-4 leukemia, 63.3%; with SR leukemia it was 59.6%; with OVCAR-8 ovarian it was 97.1%. In addition, the growth was 102% in the assay with OVCAR-5 ovarian; 81.7% in the assay with OVCAR-4 ovarian; 116% with SK-OV-3 ovarian; 134% in the assay on IGROV1 ovarian; 98.9% in the assay with OVCAR-3 ovarian; 96.7% in the assay with HS 578T breast. In addition, in the assay with NCI/ADR-RES ovarian, the growth was 104%.
As to `CCN(CC)CCNC(=O)c1cn2ncnc(Oc3ccc(NC(=O)Nc4ccc(Cl)c(C(F)(F)F)c4)cc3)c2c1C`, the growth was -51.7% (active) in the assay with SK-MEL-2 melanoma; -47.7% (active) in the assay on EKVX NSCLC; -92.5% (active) with SN12C renal; -92% (active) with UO-31 renal; -66% (active) with TK-10 renal; -55.2% (active) with ACHN renal. In addition, the growth in the assay on CAKI-1 renal is -58.9% (active); in the assay with A498 renal it was -6.51% (active); with CCRF-CEM leukemia, -8.36% (active); with MOLT-4 leukemia it was -45% (active); with SR leukemia it was -56.4% (active); in the assay with OVCAR-8 ovarian, -42.5% (active). In addition, the growth was -62.7% (active) in the assay with OVCAR-5 ovarian; -8.97% (active) with OVCAR-4 ovarian; -85.9% (active) in the assay with SK-OV-3 ovarian; -53.1% (active) in the assay on IGROV1 ovarian; -70.9% (active) with OVCAR-3 ovarian; -44.4% (active) in the assay with HS 578T breast. The growth with NCI/ADR-RES ovarian was 61%.
For `Cc1ccc(NC2=C(Cl)C(=O)c3nc(C)ccc3C2=O)cc1`, the growth in the assay on SK-MEL-2 melanoma is -23.8% (active); with EKVX NSCLC, 58.6%; in the assay with SN12C renal it was -70.4% (active); in the assay with UO-31 renal, -80.6% (active); with TK-10 renal, 130%; in the assay with ACHN renal, -98.1% (active). Moreover, the growth with CAKI-1 renal was -72% (active); in the assay on A498 renal it was 91%; with CCRF-CEM leukemia it was 0.58% (active); in the assay on MOLT-4 leukemia, -13.5% (active); with SR leukemia it was 21.8%; in the assay with OVCAR-8 ovarian, -49.4% (active). For the same compound, the growth was -11.6% (active) with OVCAR-5 ovarian; -97.9% (active) in the assay on OVCAR-4 ovarian; 88.7% with SK-OV-3 ovarian; -75.5% (active) in the assay on IGROV1 ovarian; -76.7% (active) with OVCAR-3 ovarian; 27.9% in the assay with HS 578T breast. Further, in the assay on NCI/ADR-RES ovarian, the growth was 30.6%.
Regarding `c1ccc(CO[C@H]2CO[C@H]3[C@@H]2OC[C@@H]3Oc2ccc(Nc3ncnc4ccsc34)cc2)cc1`, the growth in the assay with SK-MEL-2 melanoma is 84%; with EKVX NSCLC, 62.3%; in the assay with SN12C renal it was 69.3%; in the assay on UO-31 renal it was 42%; in the assay with TK-10 renal, 99.6%; in the assay on ACHN renal, 72.1%. Also, the growth with CAKI-1 renal is 74.7%; with A498 renal, 33.2%; in the assay on CCRF-CEM leukemia, 77.7%; in the assay on MOLT-4 leukemia, 64.5%; in the assay with SR leukemia, 60.6%; in the assay with OVCAR-8 ovarian, 81.6%. Moreover, the growth was 94.9% in the assay on OVCAR-5 ovarian; 81.8% in the assay on OVCAR-4 ovarian; 95.8% in the assay with SK-OV-3 ovarian; 70.3% in the assay on IGROV1 ovarian; 93.7% in the assay with OVCAR-3 ovarian; 90.5% in the assay on HS 578T breast. The growth in the assay with NCI/ADR-RES ovarian is 73.3%.
As to `CNCCCNc1nc2ccccc2c2c(=O)c3cc(F)ccc3sc12`, the growth in the assay on SK-MEL-2 melanoma was 91%; in the assay with EKVX NSCLC, 64.7%; in the assay with SN12C renal, 58.7%; in the assay on UO-31 renal, 20.8%; in the assay with TK-10 renal it was 43.3%; in the assay on ACHN renal it was 10.9%. Besides, the growth with CAKI-1 renal was -60.9% (active); with A498 renal, 28%; in the assay on CCRF-CEM leukemia, -3.67% (active); in the assay with MOLT-4 leukemia, -27.9% (active); in the assay on SR leukemia, -35.9% (active); with OVCAR-8 ovarian it was 28%. For the same compound, the growth in the assay with OVCAR-5 ovarian was 66.3%; in the assay on OVCAR-4 ovarian, 19.9%; in the assay on SK-OV-3 ovarian, 75.4%; in the assay with IGROV1 ovarian it was 41.4%; with OVCAR-3 ovarian, -1% (active); with HS 578T breast it was 37.8%. Besides, in the assay on NCI/ADR-RES ovarian, the growth was 21.4%.
As to `CN(C)CCNc1nc2ccccc2c2c(=O)c3cc(F)ccc3sc12`, the growth was 87.3% in the assay on SK-MEL-2 melanoma; 67.7% with EKVX NSCLC; 50.8% in the assay on SN12C renal; 25.2% in the assay on UO-31 renal; 55.4% in the assay on TK-10 renal; 21.4% in the assay with ACHN renal. In addition, the growth in the assay on CAKI-1 renal is 14%; in the assay with A498 renal it was 17.6%; in the assay with CCRF-CEM leukemia, 24.4%; in the assay on MOLT-4 leukemia it was -3.39% (active); with SR leukemia, -23.5% (active); in the assay on OVCAR-8 ovarian, 40.2%. For the same compound, the growth is 76.9% with OVCAR-5 ovarian; 29.9% in the assay on OVCAR-4 ovarian; 77.1% in the assay with SK-OV-3 ovarian; 49% with IGROV1 ovarian; 38.1% in the assay with OVCAR-3 ovarian; 47.8% with HS 578T breast. Moreover, the growth in the assay with NCI/ADR-RES ovarian was 38.3%.
Turning to `CCCCCCn1c(-c2ccc(C(=O)O/N=C(\N)c3ccc(OC)cc3)cc2)nc(-c2ccccc2)c1-c1ccccc1`, the growth was 47.3% in the assay with SK-MEL-2 melanoma; -75.6% (active) with EKVX NSCLC; -70.3% (active) with SN12C renal; -86.4% (active) in the assay on UO-31 renal; -73.6% (active) in the assay on TK-10 renal; -91.5% (active) in the assay with ACHN renal. Moreover, the growth with CAKI-1 renal was -64.5% (active); in the assay with A498 renal, 4.08% (active); with CCRF-CEM leukemia, -35% (active); in the assay on MOLT-4 leukemia it was -35.7% (active); with SR leukemia, -37.5% (active); in the assay with OVCAR-8 ovarian, 1.03% (active). Also, the growth in the assay on OVCAR-5 ovarian is 25.5%; in the assay on OVCAR-4 ovarian, 7.82% (active); in the assay on SK-OV-3 ovarian, 77.9%; in the assay with IGROV1 ovarian it was -68.1% (active); with OVCAR-3 ovarian, 18%; with HS 578T breast it was -20.4% (active). Further, the growth with NCI/ADR-RES ovarian was -36.9% (active).

Values taken from PubChem BioAssay (NCI).
